According to PubChem BioAssay:
Values without a mark were called inactive. This is one part of the list. Active and inactive are the calls of the source. Cut-off read from the data, not from the text of the source, unless noted: active = activation above about 22%; inactive = the rest.

Columns and labels:
[1] = STAT3 reporter inhibitors, retest of hits, confirmation, U3A cells, luciferase, luminescence (AID 1265;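 active = inhibition above the hit cutoff computed for the primary STAT3 screen, cut at about 44% in these data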;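 note: 0% = IL-6 plus DMSO and 100% = IL-6 plus nifuroxazide control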); details: IL-6 STAT3 luciferase reporter, at 5.7 µM, active compounds read high, cell line lacks STAT1
[2] = NF-kB reporter inhibitors in human cells, confirmation, counter-screen for STAT3 inhibitor project, cell-based, HEK293T, luciferase, TNF-alpha stimulus (AID 1308;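 active = inhibition above the mean of solvent-only control wells plus 3 SD, cutoff set per campaign, cut at about 13% in these data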;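 note: 0% = TNF-alpha with DMSO and 100% = TNF-alpha with MG high control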); details: TNF-alpha induced, at 5.7 µM, active compounds read high
[3] = STAT1 reporter inhibitors, IFN-gamma induced, confirmation, counter-screen for STAT3 inhibitor project, cell-based, NIH 3T3, luciferase luminescence (AID 1317;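 active = inhibition above the mean plus 3 SD of solvent-only control wells, limit set per screening run, cut at about 16% in these data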;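 note: 0% = DMSO with IFN-gamma and 100% = nifuroxazide control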); details: NIH 3T3 STAT1-luciferase reporter, at 5.7 µM, active compounds read high
[4] = target: Photoreceptor-specific nuclear receptor (Homo sapiens) (UniProt Q9Y5X4); test: NR2E3 agonist confirmation in cells, cell-based, luminescence, CHO-S two-hybrid (AID 624378;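 active = average inhibition above a cutoff equal to the mean inhibition of all tested compounds plus one SD, cut at about 70% in these data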;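 note: 0% = DMSO in NR2E3 cells and 100% = DMSO in cells lacking NR2E3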); details: CHO-S mammalian two-hybrid NR2E3-NCOR, luciferase luminescence; at 3.98 µM; active compounds read high
Sequence of Photoreceptor-specific nuclear receptor (Homo sapiens) (Q9Y5X4 whole entry, looked up, the tested form may be a part): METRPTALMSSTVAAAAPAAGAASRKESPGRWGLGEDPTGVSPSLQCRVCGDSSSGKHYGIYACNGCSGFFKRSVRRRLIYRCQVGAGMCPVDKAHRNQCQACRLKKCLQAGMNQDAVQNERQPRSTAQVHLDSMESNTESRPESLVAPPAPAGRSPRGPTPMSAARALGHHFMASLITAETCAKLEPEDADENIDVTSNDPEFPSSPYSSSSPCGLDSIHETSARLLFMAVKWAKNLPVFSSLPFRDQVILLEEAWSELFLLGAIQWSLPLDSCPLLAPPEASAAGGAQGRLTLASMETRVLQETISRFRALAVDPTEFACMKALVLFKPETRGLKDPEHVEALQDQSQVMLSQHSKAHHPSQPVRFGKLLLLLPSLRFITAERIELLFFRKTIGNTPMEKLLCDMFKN

[5] = GAL4-VP16 reporter modulators, confirmation, counter-screen for NR2E3 agonist project, cell-based, luminescence, CHO-S, high throughput (AID 624379;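 active = mean inhibition above a cutoff equal to the average over all tested compounds plus one standard deviation, cut at about 70% in these data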;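 note: 0% = DMSO with VP16-transfected cells and 100% = DMSO with cells lacking VP16; higher means less reporter light so more repression of VP16 activity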); details: CHO-S GAL4-VP16 luciferase reporter, at 3.98 µM, active compounds read high
[6] = StAR promoter reporter inhibitors, counter-screen for LRH-1 inverse agonist project, cell-based, luminescence, high throughput (AID 651611; in the data active = inhibition above about 28%); details: StAR promoter luciferase reporter counterscreen, at 3.6 µM, active compounds read high
[7] = target: Nuclear receptor subfamily 5 group A member 2 (Homo sapiens) (UniProt O00482); test: LRH-1 (NR5A2) inverse agonists, retest, confirmation, cell-based, luminescence (AID 651613; in the data active = inhibition above about 42%;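 note: HEK293T cells co-transfected with LRH-1 and StAR promoter luciferase reporter; 0% = vehicle wells and 100% = parental cells lacking receptor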); details: cell-based LRH-1 luciferase reporter, inverse agonism; at 3.6 µM; active compounds read high
Sequence of Nuclear receptor subfamily 5 group A member 2 (Homo sapiens) (O00482 whole entry, looked up): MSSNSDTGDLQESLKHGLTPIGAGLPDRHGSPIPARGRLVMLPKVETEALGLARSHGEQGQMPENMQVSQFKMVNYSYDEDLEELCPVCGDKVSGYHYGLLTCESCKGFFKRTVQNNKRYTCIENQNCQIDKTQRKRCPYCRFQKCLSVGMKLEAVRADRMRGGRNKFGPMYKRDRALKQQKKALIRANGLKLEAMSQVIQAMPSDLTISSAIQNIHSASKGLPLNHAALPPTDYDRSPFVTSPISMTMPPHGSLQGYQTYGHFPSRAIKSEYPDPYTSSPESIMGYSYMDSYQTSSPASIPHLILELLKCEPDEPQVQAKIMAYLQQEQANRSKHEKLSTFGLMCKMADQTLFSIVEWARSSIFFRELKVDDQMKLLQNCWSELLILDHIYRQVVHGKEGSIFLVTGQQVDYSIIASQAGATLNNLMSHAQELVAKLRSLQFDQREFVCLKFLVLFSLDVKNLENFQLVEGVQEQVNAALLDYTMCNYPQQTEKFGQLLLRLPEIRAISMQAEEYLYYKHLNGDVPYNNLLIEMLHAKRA

[8] = target: Steroidogenic factor 1 (Homo sapiens) (UniProt Q13285); test: SF1 (NR5A1) inverse agonists, counter-screen for LRH-1 inverse agonist project, cell-based, luminescence, high throughput (AID 651614; in the data active = inhibition above about 44%;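 note: cells cotransfected with StAR promoter reporter and SF1 expression vector; 0% = vehicle on cells with receptor and 100% = vehicle on cells lacking receptor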); details: cell-based SF1 luciferase reporter, at 3.6 µM, active compounds read high
Sequence of Steroidogenic factor 1 (Homo sapiens) (Q13285 whole entry, looked up, the tested form may be a part): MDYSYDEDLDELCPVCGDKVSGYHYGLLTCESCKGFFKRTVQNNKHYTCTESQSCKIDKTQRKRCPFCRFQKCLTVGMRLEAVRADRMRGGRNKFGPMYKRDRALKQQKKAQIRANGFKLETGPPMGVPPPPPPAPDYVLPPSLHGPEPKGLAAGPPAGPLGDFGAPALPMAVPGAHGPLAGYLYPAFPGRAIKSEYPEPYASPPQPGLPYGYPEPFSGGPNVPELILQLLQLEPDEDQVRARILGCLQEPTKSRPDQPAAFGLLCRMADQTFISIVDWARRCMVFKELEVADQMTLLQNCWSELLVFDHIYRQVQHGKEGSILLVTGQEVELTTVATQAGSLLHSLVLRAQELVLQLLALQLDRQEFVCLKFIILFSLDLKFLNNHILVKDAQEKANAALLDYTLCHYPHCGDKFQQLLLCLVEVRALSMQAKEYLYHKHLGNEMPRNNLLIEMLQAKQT

[9] = VP16 transactivation reporter inhibitors, counter-screen for LRH-1 inverse agonist project, cell-based, luminescence, high throughput (AID 651615; in the data active = inhibition above about 33%); details: Gal4-VP16 luciferase reporter cells, at 3.6 µM, active compounds read high
[10] = Gal4-VP16 luciferase reporter inhibitors, counter-screen for COUP-TFII antagonist project, cell-based, luminescence, HEK293 (AID 687007; in the data active = inhibition above about 13%); details: at 8.5 µM, active compounds read high
[11] = target: COUP transcription factor 2 (Homo sapiens) (UniProt P24468); test: NR2F2 transcriptional activity inhibitors, confirmation, cell-based, luciferase reporter, HEK293, triplicate (AID 687008;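 active = mean inhibition over three repeats above a set limit taken from the earlier primary screen, cut at about 38% in these data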;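 note: 100% = cells given the luciferase reporter alone without the COUP-TF2 vector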); details: HEK293 NGFI-A luciferase reporter, luminescence; at 8.5 µM; active compounds read high
[12] = target: Nuclear receptor coactivator 1 (Homo sapiens) (UniProt Q15788); test: SRC1 coactivator transcriptional activity inhibitors, confirmation, cell-based, luminescence, quadruplicate (AID 588820;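 active = mean inhibition above 46.68%, the untreated control wells mean plus 3 SD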;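 note: 0% = DMSO wells and 100% = gossypol 36 µM treated wells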); details: HEK293 GAL4-SRC1 luciferase reporter, at 3.6 µM, active compounds read high
[13] = VP16 transactivation inhibitors, counter-screen for SRC1 inhibitor project, cell-based, luminescence, high throughput (AID 588824; in the data active = inhibition above about 25%); details: cell-based VP16 transactivation luciferase luminescence; at 3.6 µM; active compounds read high
[14] = target: Sphingosine 1-phosphate receptor 4 (Homo sapiens) (UniProt O95977); test: S1P4 receptor antagonists, human, confirmation, cell-based (AID 1524; in the data active = inhibition above about 30%); details: S1P4-expressing cell line, antagonist mode, reporter read-out; at 4.98 µM; active compounds read high
Sequence of Sphingosine 1-phosphate receptor 4 (Homo sapiens) (O95977 whole entry, looked up): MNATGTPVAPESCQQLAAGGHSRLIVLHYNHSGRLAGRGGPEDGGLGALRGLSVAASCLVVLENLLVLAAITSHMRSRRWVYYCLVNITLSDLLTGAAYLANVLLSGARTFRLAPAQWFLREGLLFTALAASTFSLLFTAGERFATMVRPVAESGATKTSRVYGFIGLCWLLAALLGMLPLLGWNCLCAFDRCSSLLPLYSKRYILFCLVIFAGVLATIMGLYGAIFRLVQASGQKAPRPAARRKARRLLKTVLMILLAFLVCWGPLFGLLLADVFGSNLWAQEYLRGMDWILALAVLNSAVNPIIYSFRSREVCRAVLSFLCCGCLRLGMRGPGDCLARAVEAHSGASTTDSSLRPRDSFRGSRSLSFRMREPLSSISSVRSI

[15] = target: Sphingosine 1-phosphate receptor 1 (Homo sapiens) (UniProt P21453); test: S1P1 receptor antagonists, human, counter-screen for S1P4 antagonist project, cell-based (AID 1564; in the data active = inhibition above about 40%;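 note: receptor stimulated with S1P near its EC80; 0% = agonist stimulated wells and 100% = vehicle only wells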); details: cell-based S1P1 antagonist counterscreen, at 4.98 µM, active compounds read high
Sequence of Sphingosine 1-phosphate receptor 1 (Homo sapiens) (P21453 whole entry, looked up): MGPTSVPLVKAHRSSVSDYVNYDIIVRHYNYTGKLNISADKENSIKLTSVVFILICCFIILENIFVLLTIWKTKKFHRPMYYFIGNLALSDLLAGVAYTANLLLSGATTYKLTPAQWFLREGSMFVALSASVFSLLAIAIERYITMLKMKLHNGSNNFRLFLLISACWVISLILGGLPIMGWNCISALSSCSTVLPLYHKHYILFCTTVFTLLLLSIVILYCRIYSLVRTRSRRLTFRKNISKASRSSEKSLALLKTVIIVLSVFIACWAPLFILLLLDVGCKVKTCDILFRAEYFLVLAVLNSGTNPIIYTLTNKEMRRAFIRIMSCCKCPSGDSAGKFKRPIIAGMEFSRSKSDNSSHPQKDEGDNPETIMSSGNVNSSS

[16] = target: Peroxisome proliferator-activated receptor gamma (Homo sapiens) (UniProt P37231); test: agonists of PPARgamma SRC-2 coactivator recruitment, confirmation, biochemical, HTS (AID 1297); details: biochemical SRC-2 recruitment by PPARgamma; at 8 µM; active compounds read high;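 note: 0% = vehicle alone and 100% = reference agonist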
Sequence of Peroxisome proliferator-activated receptor gamma (Homo sapiens) (P37231 whole entry, looked up): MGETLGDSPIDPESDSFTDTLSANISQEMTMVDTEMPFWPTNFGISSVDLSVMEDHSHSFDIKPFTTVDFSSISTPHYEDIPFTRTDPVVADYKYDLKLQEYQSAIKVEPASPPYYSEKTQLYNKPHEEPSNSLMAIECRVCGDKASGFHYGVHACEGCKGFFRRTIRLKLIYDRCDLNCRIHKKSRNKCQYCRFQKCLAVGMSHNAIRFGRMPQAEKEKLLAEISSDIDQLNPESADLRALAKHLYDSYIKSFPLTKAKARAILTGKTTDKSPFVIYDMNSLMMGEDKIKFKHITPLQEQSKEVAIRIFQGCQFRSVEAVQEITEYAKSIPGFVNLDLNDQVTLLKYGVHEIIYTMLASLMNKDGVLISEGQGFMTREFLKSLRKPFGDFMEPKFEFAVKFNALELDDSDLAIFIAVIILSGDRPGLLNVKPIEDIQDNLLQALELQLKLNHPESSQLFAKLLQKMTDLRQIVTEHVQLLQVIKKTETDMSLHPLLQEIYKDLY

[17] = target: Peroxisome proliferator-activated receptor gamma (Homo sapiens) (UniProt P37231); test: PPARgamma agonists recruiting SRC-1 coactivator, confirmation, biochemical (AID 1300; in the data active = activation above about 20%;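 note: 0% = vehicle wells and 100% = reference agonist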); details: PPARgamma–SRC-1 coactivator recruitment biochemical assay; at 8 µM; active compounds read high
[18] = target: Peroxisome proliferator-activated receptor gamma (Homo sapiens) + Nuclear receptor coactivator 3 (Homo sapiens) (UniProt P37231+Q9Y6Q9); test: PPARgamma-driven SRC-3 coactivator recruitment agonists, confirmation, biochemical (AID 1301; in the data active = activation above about 24%;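 note: 0% = vehicle wells and 100% = reference agonist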); details: biochemical PPARgamma-SRC-3 coactivator recruitment, agonist mode; at 8 µM; active compounds read high
Sequence of Peroxisome proliferator-activated receptor gamma (Homo sapiens) + Nuclear receptor coactivator 3 (Homo sapiens) (P37231 whole entry, looked up): as above
Sequence of Peroxisome proliferator-activated receptor gamma (Homo sapiens) + Nuclear receptor coactivator 3 (Homo sapiens) (Q9Y6Q9 whole entry, looked up): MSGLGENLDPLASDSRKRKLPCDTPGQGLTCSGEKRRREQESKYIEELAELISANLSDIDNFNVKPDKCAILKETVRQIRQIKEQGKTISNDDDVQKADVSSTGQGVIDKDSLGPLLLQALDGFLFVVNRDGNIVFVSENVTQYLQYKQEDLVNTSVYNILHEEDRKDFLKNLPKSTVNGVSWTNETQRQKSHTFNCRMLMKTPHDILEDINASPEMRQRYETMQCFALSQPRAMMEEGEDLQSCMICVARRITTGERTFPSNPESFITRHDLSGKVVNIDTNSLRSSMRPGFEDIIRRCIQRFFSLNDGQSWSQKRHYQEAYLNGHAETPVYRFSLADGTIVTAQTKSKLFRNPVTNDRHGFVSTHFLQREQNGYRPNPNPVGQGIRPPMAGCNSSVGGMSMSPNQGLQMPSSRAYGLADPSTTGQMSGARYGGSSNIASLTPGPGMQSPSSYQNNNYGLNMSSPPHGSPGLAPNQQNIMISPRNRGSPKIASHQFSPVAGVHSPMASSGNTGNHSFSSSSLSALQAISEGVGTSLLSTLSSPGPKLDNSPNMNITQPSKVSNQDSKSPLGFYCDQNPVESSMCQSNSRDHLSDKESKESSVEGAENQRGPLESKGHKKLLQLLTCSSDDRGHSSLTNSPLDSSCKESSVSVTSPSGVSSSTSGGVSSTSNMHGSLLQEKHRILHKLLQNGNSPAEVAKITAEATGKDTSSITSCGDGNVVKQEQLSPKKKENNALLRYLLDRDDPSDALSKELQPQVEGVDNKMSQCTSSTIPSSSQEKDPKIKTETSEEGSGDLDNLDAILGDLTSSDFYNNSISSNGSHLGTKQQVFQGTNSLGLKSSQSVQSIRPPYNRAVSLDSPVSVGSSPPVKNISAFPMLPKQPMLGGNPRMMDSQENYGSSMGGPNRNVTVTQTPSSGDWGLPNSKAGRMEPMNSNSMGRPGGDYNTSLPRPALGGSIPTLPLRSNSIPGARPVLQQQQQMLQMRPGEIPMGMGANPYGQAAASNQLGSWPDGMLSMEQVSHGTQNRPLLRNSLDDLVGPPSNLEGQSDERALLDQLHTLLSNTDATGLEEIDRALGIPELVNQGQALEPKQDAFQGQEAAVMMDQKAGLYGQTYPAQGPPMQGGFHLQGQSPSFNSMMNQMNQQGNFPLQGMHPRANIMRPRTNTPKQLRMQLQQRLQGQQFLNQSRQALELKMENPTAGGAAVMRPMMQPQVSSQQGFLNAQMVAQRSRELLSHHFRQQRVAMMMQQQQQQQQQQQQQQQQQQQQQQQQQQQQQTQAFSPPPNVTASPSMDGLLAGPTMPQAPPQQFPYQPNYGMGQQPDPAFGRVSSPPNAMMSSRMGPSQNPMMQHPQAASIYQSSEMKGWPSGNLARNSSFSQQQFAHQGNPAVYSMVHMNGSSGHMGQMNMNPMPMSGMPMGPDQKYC

[19] = target: Galanin receptor type 2 (Homo sapiens) (UniProt O43603); test: GALR2 antagonists, retest of hits, confirmation, cell-based (AID 866; in the data active = inhibition above about 27%;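 note: cells stimulated with galanin at about its EC80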); details: GALR2-expressing cells, antagonist mode, at 4 µM, active compounds read high
[20] = inhibitors of NFAT-driven beta-lactamase reporter, confirmation, counter-screen for GALR2 antagonist project, CHO NFAT-bla cells, FRET readout (AID 867;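 active = inhibition above the mean inhibition across tested compounds plus 3 SD, cut at about 27% in these data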;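 note: 0% = 500 nM thapsigargin stimulated wells and 100% = unstimulated BSA only wells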); details: thapsigargin-stimulated, at 4.2 µM, active compounds read high
[21] = target: Neuropeptide Y receptor type 2 (Homo sapiens) (UniProt P49146); test: NPY-Y2 potentiators or agonists, confirmation, cell-based (AID 1539; in the data active = activation above about 33%); details: cell-based NPY-Y2 potentiator/agonist assay; at 3.6 µM; active compounds read high
[22] = target: Neuropeptide Y receptor type 1 (Homo sapiens) (UniProt P25929); test: NPY-Y1 potentiators or agonists, counter-screen for NPY-Y2 potentiator project, cell-based, fluorescence (AID 1651; in the data active = activation above about 45%;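 note: cells stimulated with submaximal NPY then isoproterenol with phosphodiesterase inhibitor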); details: Y1 HEK293-CNG cells, membrane potential fluorescence; at 3.6 µM; active compounds read high
Sequence of Neuropeptide Y receptor type 1 (Homo sapiens) (P25929 whole entry, looked up): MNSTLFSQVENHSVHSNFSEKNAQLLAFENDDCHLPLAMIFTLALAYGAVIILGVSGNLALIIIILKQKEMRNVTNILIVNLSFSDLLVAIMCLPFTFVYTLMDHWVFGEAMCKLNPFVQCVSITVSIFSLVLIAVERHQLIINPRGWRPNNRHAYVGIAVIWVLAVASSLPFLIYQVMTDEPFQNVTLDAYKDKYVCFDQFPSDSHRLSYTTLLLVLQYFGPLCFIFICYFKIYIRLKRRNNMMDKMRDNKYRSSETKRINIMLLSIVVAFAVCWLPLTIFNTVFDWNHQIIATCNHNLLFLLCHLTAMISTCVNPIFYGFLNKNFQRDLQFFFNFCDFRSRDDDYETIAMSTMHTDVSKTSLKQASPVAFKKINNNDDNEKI

[23] = target: Neuropeptide Y receptor type 1 (Homo sapiens) (UniProt P25929); test: NPY-Y1 direct agonists, selectivity assay for NPY-Y2 potentiator project, cell-based, fluorescence (AID 1702;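 active = activation above the mean of DMSO-only control wells plus 3 SD, cut at about 18% in these data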;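 note: cells stimulated with 1 µM isoproterenol plus the PDE inhibitor Ro 20-1724; 0% = isoproterenol with DMSO and no NPY and 100% = 40 nM NPY; Y1 agonists lower the membrane potential dye signal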); details: HEK293 Y1-CNGC, membrane potential fluorescence, agonism; at 3.6 µM; active compounds read high
[24] = CNGC cAMP sensor activity inhibitors, counter-screen for NPY-Y2 potentiator project, cell-based, HEK293-CNG parental, membrane potential fluorescence (AID 1703;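 active = inhibition above the control-well mean plus 3 SD of those wells, cut at about 22% in these data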;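 note: 0% = DMSO with isoproterenol and 100% = DMSO without isoproterenol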); details: isoproterenol cAMP, at 3.6 µM, active compounds read high
[25] = target: Neuropeptide Y receptor type 2 (Homo sapiens) (UniProt P49146); test: NPY-Y2 direct agonists, counter-screen for NPY-Y2 potentiator project, cell-based, fluorescence (AID 1710;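 active = activation above the mean of solvent-only control wells plus 3 SD, cut at about 10% in these data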;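 note: cells stimulated by isoproterenol with no NPY added so direct agonism is tested; 0% = DMSO with isoproterenol alone and 100% = NPY at EC100 plus isoproterenol; agonism lowers probe fluorescence through less cAMP and CNG channel opening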); details: HEK293 Y2/CNGC cells, membrane potential fluorescence, agonist mode; at 3.6 µM; active compounds read high
[26] = KLF5 expression inhibitors, confirmation, DLD-1 cells, luminescence (AID 1834;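 active = inhibition above a set limit taken from the earlier primary screen, cut at about 63% in these data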;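 note: 0% = DMSO wells and 100% = LY294002 at 200 µM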); details: DLD-1 KLF5 promoter firefly luciferase reporter, at 4 µM, active compounds read high
[27] = cytotoxicity in rat IEC-6 cells, cytotoxicity control for KLF5 inhibitor project, cell-based, luminescence, triplicate (AID 1905; in the data active = inhibition above about 23%;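 note: cells exposed to compounds for 48 hours before viability read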); details: IEC-6 rat intestinal cells, viability luminescence; at 4 µM; active compounds read high
[28] = target: Oxytocin receptor (Homo sapiens) (UniProt P30559); test: human OXTR agonists, confirmation, fluorescence, CHO-OTR cells, triplicate (AID 434963;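 active = mean activation above about 20% derived from the earlier single-dose screen, limit read from the data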;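 note: peak over minimum fluorescence ratio per well during a 100 second FLIPR read; 0% = DMSO alone and 100% = oxytocin high control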); details: Fluo-8 calcium fluorescence, agonist, at 3 µM, active compounds read high
[29] = target: Vasopressin V1a receptor (Homo sapiens) (UniProt P37288); test: V1a receptor agonists, calcium signal, counter-screen for OXTR agonist project, triplicate, fluorescence, CHO-V1R cells (AID 434991;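 active = mean activation over triplicate exceeds the hit threshold set in the earlier primary screen, cut at about 20% in these data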;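 note: peak over basal fluorescence ratio within a 100 second read; 0% = DMSO alone and 100% = 3 nM vasopressin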); details: Fluo-8 calcium fluorescence, at 3 µM, active compounds read high
[30] = target: Nuclear receptor coactivator 3 (Homo sapiens) (UniProt Q9Y6Q9); test: SRC3 coactivator transcriptional activity inhibitors, confirmation, cell-based, luminescence, quadruplicate (AID 588792;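 active = mean inhibition over 43.08%, the solvent-only control mean plus 3 SD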;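 note: 0% = DMSO treated cells and 100% = gossypol at 36 µM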); details: HEK293 GAL4-SRC3 luciferase reporter, at 3.6 µM, active compounds read high
[31] = system: transactivating tegument protein VP16 (Human herpesvirus 1), Gal4-VP16 luciferase reporter; test: VP16 transactivation inhibitors, counter-screen for SRC3 inhibitor project, cell-based, luminescence, high throughput (AID 588794; in the data active = inhibition above about 30%); details: mammalian cells, VP16-driven luciferase reporter luminescence; at 3.6 µM; active compounds read high
[32] = growth loss of phage-infected RecBCD+ E. coli, confirmation, RecBCD inhibitor project, absorbance, E. coli V66, T4 gene 2 phage (AID 651982;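 active = mean inhibition over triplicates exceeding the hit threshold derived in the original primary screen, cut at about 11% in these data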); details: E. coli V66 + T4 2- phage, growth OD; at 11.9 µM; active compounds read high
[33] = E. coli viability inhibition, counter-screen for RecBCD inhibitor project, absorbance, high throughput (AID 651983; in the data active = inhibition above about 20%;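 note: E. coli strain V66 grown with compound alone and no phage infection; 0% = bacteria with DMSO vehicle only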); details: absorbance (OD) growth, at 11.9 µM, active compounds read high
[34] = growth loss of phage-infected AddAB-carrying E. coli, confirmation, counter-screen for RecBCD inhibitor project, absorbance, E. coli V3065, T4 phage (AID 651984;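 active = mean inhibition above the solvent-only control wells' mean plus 3 SD, cut at about 22% in these data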;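 note: higher means less bacterial growth from phage killing when AddAB is blocked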); details: E. coli expressing H. pylori AddAB + T4 phage, OD growth; at 11.9 µM; active compounds read high; gene 2 mutant T4, recBCD-deleted host

Compound: Cc1nc(CNS(=O)(=O)c2ccc(Oc3ccccc3)cc2)cs1
- inhibition [1]: 43.6% (active)
- inhibition [2]: 6.1%
- inhibition [3]: 12.1%
- inhibition [4]: 87.9% (active)
- inhibition [5]: 82.8% (active)
- inhibition [6]: 11%
- inhibition [7]: 44.6% (active)
- inhibition [8]: 43.7% (active)
- inhibition [9]: 37% (active)
- inhibition [10]: 1.48%
- inhibition [11]: 27%

Compound: Cc1ccc(S(=O)(=O)Nc2ccc3ncccc3c2)cc1
- inhibition [1]: 42.9%
- inhibition [2]: 3.83%
- inhibition [3]: 18% (active)
- inhibition [12]: -9.28%
- inhibition [13]: 5.01%
- inhibition [4]: 89.4% (active)
- inhibition [5]: 74.4% (active)
- inhibition [6]: 14.9%
- inhibition [7]: 47.2% (active)
- inhibition [8]: 36.3%
- inhibition [9]: 18.1%

Compound: C=CS(=O)c1sc(Cl)c(N2CCOCC2)c1[N+](=O)[O-] (centres undefined)
- inhibition [14]: 102% (active)
- inhibition [15]: 12.4%

Compound: COc1ccc(-c2csc(NC3OC(=O)c4ccccc43)n2)cc1 (centres undefined)
- inhibition [14]: 19.3%
- inhibition [15]: -6.85%

Compound: CCn1c(SCC(=O)Nc2cccc(F)c2)nnc1-c1cc2cc(Br)ccc2o1
- activation [16]: 18%
- activation [17]: 15%
- activation [18]: 14.3%

Compound: Cn1c(=O)cc(SCC(=O)N2CCCC2)c2cc(Cl)ccc21
- activation [16]: 60.1% (active)
- activation [17]: 41.1% (active)
- activation [18]: 42% (active)

Compound: NC(=O)CSc1oc(-c2cccs2)nc1S(=O)(=O)c1ccccc1
- activation [16]: 40.9% (active)
- activation [17]: 34.8% (active)
- activation [18]: 26.5% (active)

Compound: Cc1ccc(OCC(=O)Nc2ccc(-c3nc4ncccc4o3)cc2)cc1
- activation [16]: 2.88%
- activation [17]: 8.01%
- activation [18]: 5.41%

Compound: COC(=O)c1ccccc1SC1CC(=O)N(c2cccc(C)c2)C1=O (centres undefined)
- activation [16]: 0.78%
- activation [17]: -2.36%
- activation [18]: 10.9%

Compound: O=C(NC(Nc1nc2ccc([N+](=O)[O-])cc2s1)(C(F)(F)F)C(F)(F)F)c1ccccc1
- inhibition [19]: 99.4% (active)
- inhibition [20]: 69.4% (active)
- inhibition [14]: 64.5% (active)
- activation [21]: 30.6%
- inhibition [15]: 26.4%
- activation [22]: -2.54%
- activation [23]: -9.19%
- inhibition [24]: -2.45%
- activation [25]: 22.1% (active)
- inhibition [26]: 83.7% (active)
- inhibition [27]: 90.4% (active)
- activation [28]: 13%
- activation [29]: 8.96%
- inhibition [30]: 69.1% (active)
- inhibition [31]: 84.5% (active)
- inhibition [12]: 38.7%
- inhibition [13]: 84.3% (active)
- inhibition [4]: 98.5% (active)
- inhibition [5]: 93.3% (active)
- inhibition [6]: 82.9% (active)
- inhibition [7]: 105% (active)
- inhibition [8]: 93.3% (active)
- inhibition [9]: 86.8% (active)
- inhibition [32]: 8%
- inhibition [33]: 10.7%
- inhibition [34]: 11.3%
- inhibition [10]: 6.94%
- inhibition [11]: 65.9% (active)
